{"source": "PubChem BioAssay (NCATS)", "note": "Results filed as inconclusive are left out. Calls of active or inactive are those of the source. Calls come from the whole dose curve; as a rule, active = well fitted inhibition curve with a large enough effect; inconclusive = small, poorly fitted or top-dose-only effect; inactive = no such curve, though single readings can be large or run the other way. Potency is the fitted concentration of half-maximal effect."}
{"molecular_target": "Chromobox protein homolog 1 (Homo sapiens) (UniProt P83916)", "sequence (P83916 whole entry, looked up)": "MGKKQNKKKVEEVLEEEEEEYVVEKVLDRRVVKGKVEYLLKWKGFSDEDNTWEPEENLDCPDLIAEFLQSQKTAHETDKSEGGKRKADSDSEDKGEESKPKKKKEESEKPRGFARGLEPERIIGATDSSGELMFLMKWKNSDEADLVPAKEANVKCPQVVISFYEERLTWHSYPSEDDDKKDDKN", "experiment": "qHTS Validation Assay for Inhibitors of HP1-beta Chromodomain Interactions with Methylated Histone Tails (AID 488953); note: nearly all actives have a fitted effect of over 50% in size", "settings": "HP1-beta chromodomain / methylated histone peptide binding assay; series mostly up to 114 µM", "excerpt": "As our understanding of epigenetics expands, it is becoming clear that players in this field are potential targets for drug development. This area of epigenetic therapy has established applications for the treatment of cancer and neurological diseases. We have been involved in this field for a number of years and have performed high-throughput screens to identify the first small molecule inhibitors of protein methyltransferases. These methyltransferases target multiple substrates, and thus regulate many arms of an epigenetic pathway. The methylation of different substrates often generates docking sites for effector proteins that harbor binding domains (chromo, tudor, PHD, MBT and ANK repeats).\nIt has been proposed that the binding sites generated for different proteins by these post-translational modifcations mediate downstream effects on chromatin. Consistent with this theory, di- and tri-methylation of histone H3K9 facilitates the binding of heterochromatin protein HP1. The HP1 protein harbors a chromodomain that is responsible for the methyl-dependent interaction between HP1 and lysine 9 of histone H3. HP1 was first described in flies as a heterochromatin associated protein that can regulate gene silencing. It harbors a chromodomain that binds H3K9me3. In addition, it harbors a chromoshadow domain that interacts with a large number of proteins that are involved in heterochromatin formation and gene repression. There are three highly related HP1 isoforms. All three variants are associated with pericentric heterochromatin and it is not clear whether they have specific or redundant functions. MPP8 is also involved in the repression of gene in euchromatic regions (unpublished data) and like HP1 its chromodomain binds H3K9me3. MPP8 harbors an ankyrin repeat region that is likely involved in binding and recruiting interacting proteins with transcriptional repressive function, much like the chromoshadow domain of HP1 does.\nWe hypothesize that by inhibiting specific protein-protein interactions we will be able to develop compounds that block a single arm of an epigenetic pathway. The specificity attained by blocking a single protein-protein interaction will be far greater than that attained by blocking the enzyme that regulates one of many interactions.\nLow-affinity protein-protein interactions (Kd in the single- to double-digit micromolar range) such as those discussed here have been very difficult to assay by traditional techniques such as fluorescence polarization or fluorescence resonance energy transfer. We have developed a sensitive chemiluminescence-based assay (Quinn, et al. 2009), which serves as the starting point for this project.\nThe following is a validation assay to identify lead compounds that can block methyl-dependent protein-protein interactions (specifically HP1-beta), which can be used as probes to analyze these methyl-driven interactions and perhaps even developed into targeted epigenetic therapies.\nAssay Provider: Mark T. Bedford, MD Anderson\nScreening Center PI: Austin, C.P.\nScreening Center: NIH Chemical Genomics Center [NCGC]\nTo each well, 2 uL of HP1-beta protein (final 50 nM) and 1 uL biotinylated histone peptide trimethylated at Lys9 [b-H3(1-18)K9me3] (final 50 nM) was added in 1x PBS buffer, pH 7.4, containing 0.01% Tween-20 using a nanoliter dispenser. Formation of a protein-peptide complex proceeded at room temperature for 30 min. A Kalypsys pin-tool was employed to transfer 23 nL of library compound solution in DMSO to each well. Aurintricarboxylic acid (ATA) was used as an intraplate control with a 12-point titration in duplicate. Following a 30 min incubation of the protein-peptide complex with compounds at room temperature, a mixture of 40 ug/mL each streptavidin-coated donor and nickel chelate acceptor AlphaScreen beads (final 10 ug/mL) was added in a 1 uL dispense for a final volume of 4 uL. Plates were incubated protected from the light for 30 min at room temperature. […]"}
{"molecule": "O=c1oc(Cl)c(Cl)c2ccccc12", "Potency": "39.8 µM (active)"}
{"molecule": "Brc1c(Br)c(Br)c2n[nH]nc2c1Br", "Potency": "inactive"}
{"molecule": "CN[C@H](CC(C)C)C(=O)N[C@H]1C(=O)N[C@@H](CC(N)=O)C(=O)N[C@@H]2C(=O)N[C@H]3C(=O)N[C@H](C(=O)N[C@H](C(=O)O)c4cc(O)cc(O)c4-c4cc3ccc4O)[C@H](O)c3ccc(c(Cl)c3)Oc3cc2cc(c3O[C@@H]2O[C@H](CO)[C@@H](O)[C@H](O)[C@@H]2O[C@H]2C[C@](C)(N)[C@H](O)[C@H](C)O2)Oc2ccc(cc2Cl)[C@H]1O", "Potency": "inactive"}
{"molecule": "O=[N+]([O-])c1ccc(O[C@@H]2O[C@H](CO)[C@@H](O)[C@H](O)[C@H]2F)c([N+](=O)[O-])c1", "Potency": "inactive"}
{"molecule": "NO", "Potency": "0.006 µM (active)"}
{"molecule": "CNCC[C@H](Oc1ccc(C(F)(F)F)cc1)c1ccccc1", "Potency": "inactive"}
{"molecule": "Nc1nc2[nH]c(=O)cnc2c(=O)[nH]1", "Potency": "0.0095 µM (active)"}
{"molecule": "Cc1cc(O)c2c(c1)C(=O)c1cc(O)cc(O)c1C2=O", "Potency": "22.4 µM (active)"}
{"molecule": "COc1ccc2c(c1)CCC1C2CC[C@@]2(C)C1CC[C@@H]2NCCCCCCN1C(=O)C=CC1=O", "note": "(stereo partly specified)", "Potency": "50.1 µM (active)"}
{"molecule": "N#C/C(=C\\c1ccc(O)c(O)c1)C(=O)NCCCNC(=O)/C(C#N)=C/c1ccc(O)c(O)c1", "Potency": "3.77 µM (active)"}
{"molecule": "CC(=O)C(C)=O", "Potency": "inactive"}
